Screening data from PubChem BioAssay.
3CLpro inhibitor: SARS-CoV 3CLpro protease inhibitors, primary screen, biochemical, quenched FRET; Replicase polyprotein 1ab (Severe acute respiratory syndrome coronavirus), P0C6X7; recombinant SARS-CoV 3CLpro, quenched FRET peptide cleavage; inhibition, % at 6 µM; 290,000 compounds, 0.14% hits; in the data active = inhibition above about 12%
Yp Topo-I inh: Yersinia pestis topoisomerase I inhibitors, primary screen, biochemical, cleavage product accumulation, plate reader, single point; DNA topoisomerase I (Yersinia pestis CO92); Y. pestis Topo-I cleavage product accumulation; activity, % at 10 µM; 360,000 compounds, 0.064% hits; in the data active = activity above about 50%, passing the limit was not always enough; inconclusive = no clear call, values can overlap the other calls
BJeLR viability: MLPCN primary cell-based screen for lethality selective to Ras in HRASV12 cells; BJeLR (HRASV12) viability, CellTiter-Glo ATP luminescence, 48 h; inhibition, % (test concentration not listed); 300,000 compounds, 0.17% hits; AID 1554, 2009; in the data active = inhibition above about 50%; inconclusive = no clear call, values can overlap the other calls
MazF activator: activators of E. coli MazEF toxin-antitoxin RNase, primary screen, biochemical, fluorescence, uHTS; Endoribonuclease toxin MazF (Escherichia coli (strain K12)), P0AE70; FAM/BHQ RNA-DNA oligo cleavage fluorescence, 5 h; activation, % at 20 µM; 350,000 compounds, 0.32% hits; in the data active = activation above about 50%
Target sequence (P0AE70 whole entry, looked up): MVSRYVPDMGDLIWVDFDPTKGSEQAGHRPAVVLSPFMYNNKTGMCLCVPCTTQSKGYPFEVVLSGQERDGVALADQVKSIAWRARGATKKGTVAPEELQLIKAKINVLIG
Mtb BioA inh: M. tuberculosis BioA enzyme inhibitors, primary screen, biochemical, plate reader, single point, HTS; purified M. tuberculosis BioA enzyme; inhibition, % at 9.99 µM; 360,000 compounds, 0.096% hits; AID 602481, 2012; in the data active = inhibition above about 40%; inconclusive = no clear call, values can overlap the other calls
PfHsp40 rescue: rescue of yeast from PfHsp40 toxicity, primary screen, S. cerevisiae, ATP luminescence | growth rescue, % at 12.5 µM | S. cerevisiae expressing PfHsp40, growth rescue | 340,000 compounds, 0.68% hits; in the data active = growth rescue above about 28%, passing the limit was not always enough; inconclusive = no clear call, values can overlap the other calls;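 note: yeast W303a lacking pdr1 and pdr3 grown in galactose medium; growth measured after three days at 30 °C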
A number is an active result; 0 = inactive; ? = inconclusive; - = no result shown. In the library only some 1.1% were active in any assay of this set; here they are far more common.

SMILES	3CLpro inhibitor	Yp Topo-I inh	BJeLR viability	MazF activator	Mtb BioA inh	PfHsp40 rescue
CCc1ccc(/C=C2\SC(=S)N(CCC(=O)NCCCN3CCOCC3)C2=O)cc1	0	0	103	0	0	0
O=C(CCNC(=O)Cn1cnc2ccccc2c1=O)NCC1COc2ccccc2O1 (stereo not drawn)	0	0	0	0	0	0
C[C@@H]1CN([C@@H](C)CO)C(=O)c2cc(C3=CCCC3)cnc2O[C@H]1CN(C)Cc1ccccc1	-	-	-	-	0	-
O=C(Nc1ccccc1Cc1ccccc1)c1ccccc1NS(=O)(=O)c1ccc(Cl)s1	0	0	0	0	0	0
Cc1cc(C(=O)Nc2cccc3c2O[C@@H](CN(C)CC2CC2)[C@@H](C)CN([C@H](C)CO)C3=O)n(C)n1	-	-	-	-	0	-
COC(=O)c1cc2c(=O)c3ccccc3oc2nc1C	0	0	0	0	0	0
O=C1Nc2ccccc2Oc2cc([N+](=O)[O-])cc(Oc3ccccc3)c21	0	0	0	53	-	0
CCOc1ccc2c(c1)C(NC(C)=O)C(=O)N2CCN1CCOCC1 (stereo not drawn)	0	0	0	0	0	0
Cn1cccc1/C=C1\CCC/C(=C\c2cccn2C)C1=O	0	0	0	863	-	0
C[C@@H]1CN([C@@H](C)CO)C(=O)c2cc(-c3ccc(C#N)cc3)cnc2O[C@@H]1CN(C)Cc1ccccn1	-	-	-	-	0	-
CN(c1ccc(OCC(=O)Nc2cc(Cl)ccc2C(=O)O)cc1)S(=O)(=O)c1ccc(F)cc1	-	0	-	0	0	26
COc1ccc(/C=C/C(=O)NC(=S)N2CCN(C)CC2)cc1	0	0	0	51	-	0
FC(F)(F)Sc1ccc(NC(=S)NCc2ccccc2)cc1	0	0	0	0	0	148
O=C(C=Cc1cccc(O)c1)c1ccccc1O	-	0	-	0	0	383
Fc1ccc(Nc2nnc(C(F)(F)F)s2)cc1Cl	0	0	0	0	0	148.9
CCn1c(=N)c(S(=O)(=O)c2ccccc2)cc2c(=O)n3ccccc3nc21	0	0	0	228.2	-	0
Cn1c(=O)c(Nc2ccc(O)cc2)c2c3c(cccc31)C(=O)c1ccccc1-2	0	0	0	64	-	0
Cc1c(C(=O)NCCSCc2c(F)cccc2Cl)cnn1-c1ccc(Cl)cc1	0	0	0	0	0	132
O=C(CSc1ccc(-c2ccccn2)nn1)NCc1ccc(F)cc1	0	0	0	0	-	248
CCOCCCNc1nc2c(C)cccn2c(=O)c1/C=C1\SC(=S)N(CC(C)C)C1=O	0	0	0	0	-	0
Cc1ccc(S(=O)(=O)N2CCCC(C(=O)N3CCN(c4ccccc4)CC3)C2)cc1 (stereo not drawn)	0	0	0	0	0	74
C[C@@H]1CCCCO[C@H](CN(C)C(=O)c2ccccc2)[C@@H](C)CN([C@H](C)CO)C(=O)c2cc(NC(=O)CCC(F)(F)F)ccc2O1	-	-	-	-	0	-
CNC[C@H]1Oc2cc(-c3cncnc3)ccc2S(=O)(=O)N([C@H](C)CO)C[C@@H]1C	-	-	-	-	0	-
O=C1C(Nc2ccccc2)=C/C(=N/S(=O)(=O)c2cccs2)c2ccccc21	0	0	0	0	0	266
COc1ccc(NC(=O)Nc2ccc3c(c2)C(=O)N([C@@H](C)CO)C[C@H](C)[C@@H](CN(C)S(=O)(=O)c2cn(C)cn2)OCCCC[C@H](C)O3)cc1	-	-	-	-	0	-
CN1c2ccc(-c3ccccc3)cc2[C@@H]2[C@@H](CCN2C(=O)CN2CCOCC2)[C@@H]1CO	-	-	-	-	0	-
O=c1c2ccccc2nc(/C=C/c2ccccc2)n1-c1ccc(O)cc1	0	0	0	0	0	0
C=CC[C@@H](Cc1ccc(F)cc1)C(=O)OC[C@H]1CCCN1C(=O)[C@@H](CC=C)CC(=O)N(CCO)Cc1ccccc1	-	0	-	0	0	?
CN(Cc1c(F)cccc1Cl)C(=O)c1ccc(COc2ccccc2)cc1	0	55	0	0	0	0
CCn1c(=O)c(C(=O)NCCCc2ccccc2)c(O)c2ccccc21	0	0	0	0	0	0
